Results reported in PubChem BioAssay AID1159580 (chemical genetic matrix, 2015).
The whole screen tested about 5,500 compounds, of which about 2,000 (36%) were called active. Another 18% or so got no clear call; they are omitted. No stated cut-off is given here; in the data, active means normalized growth mostly below about 0.91 (no sharp cut-off); inconclusive means no clear call, values can overlap the other calls; inactive means mostly above about 0.92. The list shows a part of the results.

Experiment: chemical genetic growth profiling, strain panel (AID 1159580);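 further: tested at 20 µM; growth read once vehicle control cultures reached saturation at 30 °C; 1 = growth at the plate median or of vehicle wells; lower values mean less growth of the strain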
Settings: growth OD

Measured: normalized growth

N#C/C(=C\c1ccc(O)cc1)C(=O)O
inactive: S. cerevisiae deletion strains, locus YJR075W, strain HOC1, hits give low values 0.979 | S. cerevisiae deletion strains, locus YKL009W, strain mrt4, hits give low values 0.963 | S. cerevisiae deletion strains, locus YKL068W, hits give low values 0.999 | S. cerevisiae deletion strains, locus YKL085W, strain MDH1 (second series), hits give low values 0.973 | S. cerevisiae deletion strains, locus YKL085W, strain MDH1, hits give low values 0.973 | S. cerevisiae deletion strains, locus YKL160W, strain elf1, hits give low values 0.988 | S. cerevisiae deletion strains, locus YKL190W, strain CNB1, hits give low values 0.992 | S. cerevisiae deletion strains, locus YKR001C, strain vps1, hits give low values 1.01 | S. cerevisiae deletion strains, locus YKR026C, strain gcn3, hits give low values 0.97 | S. cerevisiae deletion strains, locus YKR091W, strain srl3, hits give low values 0.994 | S. cerevisiae deletion strains, locus YLL001W, strain dnm1, hits give low values 0.994 | S. cerevisiae deletion strains, locus YLL026W, hits give low values 1.01 | S. cerevisiae deletion strains, locus YLL041C, strain sdh2, hits give low values 0.995 | S. cerevisiae deletion strains, locus YLR027C, strain aat2, hits give low values 1.01 | S. cerevisiae deletion strains, locus YLR039C, strain RIC1, hits give low values 0.981 | S. cerevisiae deletion strains, locus YLR058C, strain SHM2, hits give low values 0.979 | S. cerevisiae deletion strains, locus YLR102C, strain apc9, hits give low values 0.988 | S. cerevisiae deletion strains, locus YLR113W, strain HOG1, hits give low values 1.01 | S. cerevisiae deletion strains, locus YLR221C, strain rsa3, hits give low values 0.984 | S. cerevisiae deletion strains, locus YLR258W, strain gsy2, hits give low values 1 | S. cerevisiae deletion strains, locus YLR262C, strain YPT6 (second series), hits give low values 0.993 | S. cerevisiae deletion strains, locus YLR262C, strain YPT6, hits give low values 0.97 | S. cerevisiae deletion strains, locus YLR268W, strain sec22, hits give low values 0.985 | S. cerevisiae deletion strains, locus YLR320W, strain mms22, hits give low values 1.03 | S. cerevisiae deletion strains, locus YLR330W, strain CHS5, hits give low values 0.992 | S. cerevisiae deletion strains, locus YLR342W, strain FKS1 (second series), hits give low values 1.07 | S. cerevisiae deletion strains, locus YLR342W, strain FKS1, hits give low values 1.01 | S. cerevisiae deletion strains, locus YLR357W, strain rsc2, hits give low values 0.989 | S. cerevisiae deletion strains, locus YLR370C, strain arc18, hits give low values 0.995 | S. cerevisiae deletion strains, locus YLR371W, strain rom2, hits give low values 1.01 | S. cerevisiae deletion strains, locus YLR384C, strain iki3, hits give low values 1 | S. cerevisiae deletion strains, locus YLR418C, strain cdc73, hits give low values 0.953 | S. cerevisiae deletion strains, locus YML016C, strain PPZ1, hits give low values 0.992 | S. cerevisiae deletion strains, locus YML032C, strain rad52, hits give low values 1.03 | S. cerevisiae deletion strains, locus YML120C, strain ndi1, hits give low values 0.994 | S. cerevisiae deletion strains, locus YML124C, strain tub3, hits give low values 0.999 | S. cerevisiae deletion strains, locus YMR058W, strain fet3, hits give low values 0.988 | S. cerevisiae deletion strains, locus YMR078C, strain ctf18, hits give low values 0.998 | S. cerevisiae deletion strains, locus YMR125W, strain sto1, hits give low values 0.96 | S. cerevisiae deletion strains, locus YMR129W, hits give low values 0.982 | S. cerevisiae deletion strains, locus YMR205C, strain PFK2, hits give low values 1.04 | S. cerevisiae deletion strains, locus YMR223W, strain ubp8, hits give low values 1.04 | S. cerevisiae deletion strains, locus YMR231W, strain pep5, hits give low values 1.01 | S. cerevisiae deletion strains, locus YMR263W, strain SAP30, hits give low values 0.962 | S. cerevisiae deletion strains, locus YMR307W, strain GAS1, hits give low values 1.12 | S. cerevisiae deletion strains, locus YNL067W, strain RPL9B, hits give low values 0.974 | S. cerevisiae deletion strains, locus YNL071W, strain lat1, hits give low values 0.998 | S. cerevisiae deletion strains, locus YNL128W, strain TEP1, hits give low values 0.927 | S. cerevisiae deletion strains, locus YNL153C, strain GIM3, hits give low values 0.953 | S. cerevisiae deletion strains, locus YNL183C, strain NPR1, hits give low values 0.993 | S. cerevisiae deletion strains, locus YNL209W, strain ssb2, hits give low values 0.997 | S. cerevisiae deletion strains, locus YNL233W, strain BNI4, hits give low values 0.997 | S. cerevisiae deletion strains, locus YNL248C, strain rpa49, hits give low values 0.963 | S. cerevisiae deletion strains, locus YNL250W, strain rad50, hits give low values 0.968 | S. cerevisiae deletion strains, locus YNL271C, strain bni1, hits give low values 1.01 | S. cerevisiae deletion strains, locus YNL298W, strain CLA4, hits give low values 1 | S. cerevisiae deletion strains, locus YNL307C, strain MCK1, hits give low values 1.03 | S. cerevisiae deletion strains, locus YNL322C, strain KRE1 (second series), hits give low values 0.996 | S. cerevisiae deletion strains, locus YNL322C, strain KRE1, hits give low values 0.977 | S. cerevisiae deletion strains, locus YNR049C, strain mso1, hits give low values 0.996 | S. cerevisiae deletion strains, locus YNR052C, strain pop2, hits give low values 1 | S. cerevisiae deletion strains, locus YOL006C, strain TOP1, hits give low values 0.912 | S. cerevisiae deletion strains, locus YOL012C, strain htz1 1.16 | S. cerevisiae deletion strains, locus YOL147C, strain pex11, hits give low values 0.998 | S. cerevisiae deletion strains, locus YOR001W, strain rrp6, hits give low values 0.982 | S. cerevisiae deletion strains, locus YOR061W, strain CKA2, hits give low values 0.954 | S. cerevisiae deletion strains, locus YOR069W, strain VPS5, hits give low values 0.992 | S. cerevisiae deletion strains, locus YOR070C, strain gyp1, hits give low values 1 | S. cerevisiae deletion strains, locus YOR080W, strain dia2, hits give low values 0.996 | S. cerevisiae deletion strains, locus YOR083W, strain WHI5, hits give low values 0.978 | S. cerevisiae deletion strains, locus YOR106W, strain vam3, hits give low values 0.997 | S. cerevisiae deletion strains, locus YOR136W, strain idh2, hits give low values 1 | S. cerevisiae deletion strains, locus YOR144C, strain elg1, hits give low values 0.993 | S. cerevisiae deletion strains, locus YOR184W, strain ser1, hits give low values 1.08 | S. cerevisiae deletion strains, locus YOR231W, strain MKK1, hits give low values 1.04 | S. cerevisiae deletion strains, locus YOR265W, strain rbl2, hits give low values 1 | S. cerevisiae deletion strains, locus YOR270C, strain vph1, hits give low values 0.989 | S. cerevisiae deletion strains, locus YOR290C, strain snf2, hits give low values 0.958 | S. cerevisiae deletion strains, locus YOR316C, strain cot1, hits give low values 0.985 | S. cerevisiae deletion strains, locus YPL051W, strain arl3, hits give low values 0.988 | S. cerevisiae deletion strains, locus YPL055C, strain LGE1, hits give low values 0.908 | S. cerevisiae deletion strains, locus YPL078C, strain atp4, hits give low values 0.971 | S. cerevisiae deletion strains, locus YPL106C, strain sse1, hits give low values 1 | S. cerevisiae deletion strains, locus YPL240C, strain hsp82, hits give low values 0.986 | S. cerevisiae deletion strains, locus YPL241C, strain CIN2, hits give low values 0.985 | S. cerevisiae deletion strains, locus YPL256C, strain CLN2, hits give low values 1.09 | S. cerevisiae deletion strains, locus YPR119W, strain clb2, hits give low values 1 | S. cerevisiae deletion strains, locus YPR141C, strain kar3, hits give low values 0.977 | S. cerevisiae deletion strains, locus YPR163C, strain tif3, hits give low values 1.01 | S. cerevisiae deletion strains, locus YPR167C, strain met16, hits give low values 0.984 | S. cerevisiae deletion strains, strain wtn01, hits give low values 0.977 | S. cerevisiae strains, strain wild type, hits give low values 0.983
